PubChem BioAssay (NCATS)
Results filed as inconclusive are left out. A number with no mark means an inactive call. Activity calls are given as the source filed them. The call rests on the fitted dose curve; in most records, active means well fitted curve in the direction sought with a large enough effect; inconclusive means small, poorly fitted or top-dose-only effect, or another doubt; inactive means no such curve, though single readings can be large; an effect the other way counts as inactive or inconclusive.

What was measured:
[1] = Quantitative High-Throughput drug screen in 47 multiple myeloma cell lines against the NCATS MIPE library collection: KMS20_JCRB cell viability assay (AID 1918973); further: nearly all actives have a fitted effect of over 45% in size
Procedure, shortened: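 Approved and investigational drugs from MIPE 4.0 were added by pin tool to 500 cells per well. After 48 hours at 37C, ATP-based CellTiter-Glo luminescence indicated remaining viability.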

[2] = Quantitative High-Throughput drug screen in 47 multiple myeloma cell lines against the NCATS MIPE library collection: KMS26_JCRB cell viability assay (AID 1918975); further: nearly all actives have a fitted effect of over 45% in size
Procedure, shortened: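 Luminescent ATP measurement with CellTiter-Glo gives viability, scaled between DMSO-only wells (100%) and media-only wells (0%). Cells, 500 per well, faced library compounds for 48 hours at 37C.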

[3] = Quantitative High-Throughput drug screen in 47 multiple myeloma cell lines against the NCATS MIPE library collection: MMM1_PLB cell viability assay (AID 1918976); further: nearly all actives have a fitted effect of over 35% in size
Procedure, shortened: (§1)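 500 cells/well; MIPE 4.0 drugs pin-transferred; 48 h, 37C, 5% CO2. CellTiter-Glo, 5 min RT, luminescence. Controls: DMSO 100%, media 0%.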

[4] = Quantitative High-Throughput drug screen in 47 multiple myeloma cell lines against the NCATS MIPE library collection: NCIH929_DSMZ cell viability assay (AID 1918978); further: nearly all actives have a fitted effect of over 35% in size
Procedure, shortened: as §1

[5] = Quantitative High-Throughput drug screen in 47 multiple myeloma cell lines against the NCATS MIPE library collection: OCIMY1_PLB cell viability assay (AID 1918979); further: nearly all actives have a fitted effect of over 35% in size
Procedure, shortened: as §1

[6] = Quantitative High-Throughput drug screen in 47 multiple myeloma cell lines against the NCATS MIPE library collection: MM1S_ATCC cell viability assay (AID 1918980); further: nearly all actives have a fitted effect of over 45% in size
Procedure, shortened: as §1

[7] = Quantitative High-Throughput drug screen in 47 multiple myeloma cell lines against the NCATS MIPE library collection: MM1R_ATCC cell viability assay (AID 1918981); further: nearly all actives have a fitted effect of over 35% in size
Procedure, shortened: as §1

[8] = Quantitative High-Throughput drug screen in 47 multiple myeloma cell lines against the NCATS MIPE library collection: LP1_DSMZ cell viability assay (AID 1918982); further: nearly all actives have a fitted effect of over 35% in size
Procedure, shortened: as §1

[9] = Quantitative High-Throughput drug screen in 47 multiple myeloma cell lines against the NCATS MIPE library collection: KMS28PE_JCRB cell viability assay (AID 1918983); further: nearly all actives have a fitted effect of over 35% in size
Procedure, shortened: as §1

[10] = Quantitative High-Throughput drug screen in 47 multiple myeloma cell lines against the NCATS MIPE library collection: KMS34_JCRB cell viability assay (AID 1918985); further: nearly all actives have a fitted effect of over 40% in size
Procedure, shortened: as §1

[11] = Quantitative High-Throughput drug screen in 47 multiple myeloma cell lines against the NCATS MIPE library collection: OCIMY7_PLB cell viability assay (AID 1918987); further: nearly all actives have a fitted effect of over 65% in size
Procedure, shortened: as §1

[12] = Quantitative High-Throughput drug screen in 47 multiple myeloma cell lines against the NCATS MIPE library collection: OCIMY5_PLB cell viability assay (AID 1918988); further: nearly all actives have a fitted effect of over 65% in size
Procedure, shortened: as §1

[13] = Quantitative High-Throughput drug screen in 47 multiple myeloma cell lines against the NCATS MIPE library collection: OPM1_PLB cell viability assay (AID 1918989); further: nearly all actives have a fitted effect of over 40% in size
Procedure, shortened: as §1

[14] = Quantitative High-Throughput drug screen in 47 multiple myeloma cell lines against the NCATS MIPE library collection: SKMM1_PLB cell viability assay (AID 1919863); details: SKMM1 myeloma viability, CellTiter-Glo ATP, 48 h; viability: stronger effect = lower value; further: nearly all actives have a fitted effect of over 35% in size
Procedure, shortened: as §1

[15] = Quantitative High-Throughput drug screen in 47 multiple myeloma cell lines against the NCATS MIPE library collection: U266_ATCC cell viability assay (AID 1919864); further: nearly all actives have a fitted effect of over 35% in size
Procedure, shortened: as §1

[16] = Quantitative High-Throughput drug screen in 47 multiple myeloma cell lines against the NCATS MIPE library collection: XG6_PLB cell viability assay (AID 1919865); further: nearly all actives have a fitted effect of over 40% in size
Procedure, shortened: as §1

[17] = Quantitative High-Throughput drug screen in 47 multiple myeloma cell lines against the NCATS MIPE library collection: XG1_PLB cell viability assay (AID 1919866); further: nearly all actives have a fitted effect of over 35% in size
Procedure, shortened: as §1

[18] = Quantitative High-Throughput drug screen in 47 multiple myeloma cell lines against the NCATS MIPE library collection: MOLP8_DSMZ cell viability assay (AID 1918977); further: nearly all actives have a fitted effect of over 45% in size
Procedure, shortened: as §1

[19] = Quantitative High-Throughput drug screen in 47 multiple myeloma cell lines against the NCATS MIPE library collection: L363_DSMZ cell viability assay (AID 1918984); further: nearly all actives have a fitted effect of over 40% in size
Procedure, shortened: as §1
Potency means the concentration at half of the fitted maximal effect.

Compound	Potency [1]	Potency [2]	Potency [3]	Potency [4]	Potency [5]	Potency [6]	Potency [7]	Potency [8]	Potency [9]	Potency [10]	Potency [11]	Potency [12]	Potency [13]	Potency [14]	Potency [15]	Potency [16]	Potency [17]	Potency [18]	Potency [19]
Cc1nc(Nc2n[nH]c3c2CN(C(=O)N[C@H](CN(C)C)c2ccccc2)C3(C)C)c2sccc2n1	0.105 µM (active)	2.96 µM (active)	4.69 µM (active)	0.148 µM (active)	16.6 µM (active)	2.64 µM (active)	1.05 µM (active)	0.0079 µM (active)	0.418 µM (active)	0.469 µM (active)	0.209 µM (active)	0.662 µM (active)	0.469 µM (active)	0.743 µM (active)	0.526 µM (active)	0.372 µM (active)	0.296 µM (active)		
Cc1c(CN2CCN(S(C)(=O)=O)CC2)sc2c(N3CCOCC3)nc(-c3cnc(N)nc3)nc12	0.0372 µM (active)	0.187 µM (active)	0.0235 µM (active)	0.0053 µM (active)	0.0418 µM (active)	0.0132 µM (active)	0.0264 µM (active)		0.0209 µM (active)	0.0372 µM (active)	0.132 µM (active)	0.0526 µM (active)	0.0662 µM (active)	0.0833 µM (active)	0.118 µM (active)	0.0662 µM (active)	0.0469 µM (active)		
COc1cc(C(=O)NS(=O)(=O)c2ccccc2C)ccc1Cc1cn(C)c2ccc(NC(=O)OC3CCCC3)cc12	6.62 µM (active)	16.6 µM (active)					14.8 µM (active)	20.9 µM (active)	23.5 µM (active)		14.8 µM (active)	18.7 µM (active)	7.43 µM (active)	18.7 µM (active)	18.7 µM (active)	14.8 µM (active)	11.8 µM (active)	18.7 µM (active)	
CC[C@@]1(O)C(=O)OCc2c1cc1n(c2=O)Cc2cc3cc(O)ccc3nc2-1	0.235 µM (active)	5.26 µM (active)	11.8 µM (active)		1.66 µM (active)	0.0526 µM (active)	0.0662 µM (active)	2.64 µM (active)	0.469 µM (active)	1.18 µM (active)	0.0105 µM (active)	1.66 µM (active)	2.96 µM (active)	1.32 µM (active)	2.96 µM (active)	0.0132 µM (active)	0.0662 µM (active)	0.662 µM (active)	0.935 µM (active)
Nc1nc(NCCNc2ncc(-n3ccnc3)c(-c3ccc(Cl)cc3Cl)n2)ccc1[N+](=O)[O-]	9.35 µM (active)	16.6 µM (active)		1.18 µM (active)		2.35 µM (active)	16.6 µM (active)	11.8 µM (active)	23.5 µM (active)		5.26 µM (active)	18.7 µM (active)	5.26 µM (active)		inactive	2.35 µM (active)	6.62 µM (active)	16.6 µM (active)	5.26 µM (active)
O=C(Nc1nc2cccc(-c3ccc(CN4CCS(=O)(=O)CC4)cc3)n2n1)C1CC1	18.7 µM (active)	13.2 µM (active)	9.35 µM (active)		23.5 µM (active)	20.9 µM (active)	14.8 µM (active)	20.9 µM (active)	13.2 µM (active)	8.33 µM (active)	9.35 µM (active)	6.62 µM (active)	14.8 µM (active)	16.6 µM (active)	14.8 µM (active)	16.6 µM (active)	14.8 µM (active)	14.8 µM (active)	
C=CC(=O)Nc1cccc(Oc2nc(Nc3ccc(N4CCN(C)CC4)cc3)ncc2Cl)c1	1.87 µM (active)	26.4 µM (active)	23.5 µM (active)	3.72 µM (active)	16.6 µM (active)	18.7 µM (active)	14.8 µM (active)	16.6 µM (active)	18.7 µM (active)	9.35 µM (active)	0.209 µM (active)	3.32 µM (active)	1.05 µM (active)	18.7 µM (active)		1.18 µM (active)	13.2 µM (active)		5.26 µM (active)
Cc1cc(C(=O)N2CCN(c3cccc(Cl)c3)CC2)n(-c2ccccc2)n1	0.209 µM (active)	18.7 µM (active)	7.43 µM (active)	16.6 µM (active)	3.72 µM (active)	16.6 µM (active)	9.35 µM (active)	5.26 µM (active)	1.87 µM (active)	1.05 µM (active)	0.059 µM (active)	0.187 µM (active)	5.26 µM (active)	0.296 µM (active)	20.9 µM (active)	0.118 µM (active)	0.0935 µM (active)		0.132 µM (active)
Cc1nc2cnc3ccc(C#Cc4cccnc4)cc3c2n1-c1ccc(C(C)(C)C#N)cc1	0.0148 µM (active)	1.32 µM (active)	0.148 µM (active)	0.0264 µM (active)	1.48 µM (active)	0.0743 µM (active)	0.166 µM (active)	0.0833 µM (active)			0.105 µM (active)	6.62 µM (active)	0.0526 µM (active)	3.72 µM (active)		0.0105 µM (active)	0.0105 µM (active)		
N#CCNC(=O)c1ccc(-c2ccnc(Nc3ccc(N4CCOCC4)cc3)n2)cc1	13.2 µM (active)	18.7 µM (active)	18.7 µM (active)		23.5 µM (active)			20.9 µM (active)	18.7 µM (active)	4.69 µM (active)	5.26 µM (active)	13.2 µM (active)	11.8 µM (active)		18.7 µM (active)	2.64 µM (active)	5.26 µM (active)	11.8 µM (active)	
